Measured values as given in PubChem BioAssay (NCATS).
Several values for one entry are separate records, joined by “and”; a condition that tells them apart may be missing. Equal entries are not always repeated. Inconclusive results are not listed. Activity calls are given as the source filed them. The call rests on the fitted dose curve; in most records, active means well fitted curve in the direction sought with a large enough effect; inconclusive means small, poorly fitted or top-dose-only effect, or another doubt; inactive means no such curve, though single readings can be large; an effect the other way counts as inactive or inconclusive.

Tests used:
[1] = Quantitative highthroughput screen to assess conditional lethalithy of NOMO1 cells grown in RPMI1640 with untreated serum (RPMI+s) (AID 1963876);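 further: 100% = DMSO wells and 0% = empty wells without cells; nearly all actives have a fitted effect of over 35% in size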
How it was run: (§1)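 Each medium arm—HPLM with 10% dialyzed FBS, or RPMI1640 with 5 mM glucose and 10% untreated or dialyzed FBS—was screened against an 11-point, 3-fold compound titration for 48 h at 37 °C, with CellTiter-Glo luminescence as endpoint.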

[2] = Quantitative highthroughput screen to assess conditional lethalithy of NOMO1 cells grown in RPMI1640 with dialyzed fetal bovine serum (RPMI+ds) (AID 1963877);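 further: series mostly up to about 46 µM; 100% = DMSO control wells and 0% = empty wells; nearly all actives have a fitted effect of over 30% in size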
How it was run: as §1

[3] = Quantitative highthroughput screen to assess conditional lethalithy of NOMO1 cells grown in Human Plasma-Like Medium with dialyzed fetal bovine serum (HPLM+ds) (AID 1963878);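 further: 100% = DMSO wells and 0% = empty wells on each plate; nearly all actives have a fitted effect of over 35% in size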
How it was run: as §1

[4] = Quantitative highthroughput screen to assess conditional lethalithy of P12 Ichikawa cells grown in Human Plasma-Like Medium with dialyzed fetal bovine serum (HPLM+ds) (AID 1963879); conditions: Potency: viability; further: series mostly up to about 46 µM; nearly all actives have a fitted effect of over 35% in size
How it was run: as §1

[5] = Quantitative highthroughput screen to assess conditional lethalithy of P12 Ichikawa cells grown in RPMI1640 with dialyzed fetal bovine serum (RPMI+ds) (AID 1963880); conditions: Potency: P12-Ichikawa viability;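 further: 100% = DMSO wells and 0% = empty wells on each plate; nearly all actives have a fitted effect of over 35% in size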
How it was run: as §1

[6] = Quantitative highthroughput screen to assess conditional lethalithy of P12 Ichikawa cells grown in RPMI1640 with untreated serum (RPMI+s) (AID 1963881); conditions: Potency: viability
How it was run: as §1

[7] = Quantitative highthroughput screen to assess conditional lethalithy of SEM cells grown in Human Plasma-Like Medium with dialyzed fetal bovine serum (HPLM+ds) (AID 1963882)
How it was run: as §1

[8] = Quantitative highthroughput screen to assess conditional lethalithy of SEM cells grown in RPMI1640 with unreated serum (RPMI+s) (AID 1963883)
How it was run: as §1

[9] = Quantitative highthroughput screen to assess conditional lethalithy of SEM cells grown in RPMI1640 with dialyzed fetal bovine serum (RPMI+ds) (AID 1963884)
How it was run: as §1

[10] = Cellular viability qHTS for adrenocortical cancer (ACC) cell line SW-13 (AID 1963989); conditions: SW-13 ACC cells viability, CellTiter-Glo, 48 h; activity (max response): active compounds read low;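 further: cells grown in serum-free medium with ITS supplement; on the % scale 0 is the no-effect control and ±100 the full control effect; nearly all actives have a fitted effect of over 65% in size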
How it was run: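 Here, serum-free SW-13 cultures were dosed up to 46 uM. Following 48 h, ATP-dependent luminescence (CellTiter-Glo) reported viable cells, and logistic modeling produced IC50 values.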

[11] = Cellular viability qHTS for adrenocortical cancer (ACC) cell line NCI-H295R (AID 1963990);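 further: 0% = DMSO only wells and -100% = full killing with cytotoxic reference compound; nearly all actives have a fitted effect of over 60% in size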
How it was run: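 Viability of NCI-H295R after 48 h of treatment (final up to 46 uM) measured through cellular ATP luminescence.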

C[C@@H]1CCN(C(=O)CC#N)C[C@H]1N(C)c1ncnc2[nH]ccc12
inactive: Potency [1] | Potency [2] | Potency [3] | Potency [4] | Potency [5] | Potency [6] | Potency [7] | Potency [8] | Potency [9]

COC(=O)N1CCN(Cc2cccc(NC(=O)Nc3ccc(C)nc3)c2F)CC1
inactive: Potency [1] | Potency [2] | Potency [3] | Potency [4] | Potency [5] | Potency [6] | Potency [7] | Potency [8] | Potency [9] | activity (max response) [10] -16.4% | Potency [11]

COCCCOc1ccnc(CS(=O)c2nc3ccccc3[nH]2)c1C (stereo unspecified)
inactive: Potency [1] | Potency [2] | Potency [3] | Potency [4] | Potency [5] | Potency [6] | Potency [7] | Potency [8] | Potency [9] | activity (max response) [10] 10.6% and -5.29%

Cn1cc(-c2ccc3nnc(Sc4ccc5ncccc5c4)n3n2)cn1
inactive: Potency [1] | Potency [2] | Potency [3] | Potency [4] | Potency [5] | Potency [6] | Potency [7] | Potency [8] | Potency [9] | Potency [11]

CCC1=C(C)CN(C(=O)NCCc2ccc(S(=O)(=O)NC(=O)NC3CCC(C)CC3)cc2)C1=O (stereo unspecified)
inactive: Potency [1] | Potency [2] | Potency [3] | Potency [4] | Potency [5] | Potency [6] | Potency [7] | Potency [8] | activity (max response) [10] -7.59% | Potency [11]

CNC(=O)c1ccc(N2C(=S)N(c3ccc(C#N)c(C(F)(F)F)c3)C(=O)C2(C)C)cc1F
inactive: Potency [1] | Potency [2] | Potency [3] | Potency [4] | Potency [5] | Potency [6] | Potency [7] | Potency [8] | Potency [9] | activity (max response) [10] -1.24% | Potency [11]

O=c1ccn([C@@H]2O[C@H](CO)[C@H](O)[C@@H]2F)c(=O)[nH]1
inactive: Potency [1] | Potency [2] | Potency [3] | Potency [4] | Potency [5] | Potency [6] | Potency [7] | Potency [8] | Potency [9] | activity (max response) [10] -7.29% | Potency [11]

COc1ccc(CC2=NN3C([C@@H](CCc4ccccc4)[C@@H](C)O)=NC(C)C3C(=O)N2)cc1OC (stereo partly specified)
inactive: Potency [1] | Potency [2] | Potency [3] | Potency [4] | Potency [5] | Potency [6] | Potency [7] | Potency [8] | Potency [9] | activity (max response) [10] 3.98% | Potency [11]

Oc1ccc(C2CNCCc3c2cc(O)c(O)c3Cl)cc1 (stereo unspecified)
inactive: Potency [1] | Potency [2] | Potency [3] | Potency [4] | Potency [5] | Potency [6] | Potency [7] | Potency [8] | Potency [9] | activity (max response) [10] 2.44% and 14.8% | Potency [11]

O=C(Nc1c(Cl)cncc1Cl)c1ccc(OC(F)F)c(OCC2CC2)c1
inactive: Potency [1] | Potency [2] | Potency [3] | Potency [4] | Potency [5] | Potency [6] | Potency [7] | Potency [8] | Potency [9] | activity (max response) [10] 5.46% | Potency [11]

O=C(C=CC=Cc1ccc2c(c1)OCO2)N1CCCCC1
inactive: Potency [1] | Potency [2] | Potency [3] | Potency [4] | Potency [5] | Potency [6] | Potency [7] | Potency [9]

C[C@H](O)[C@@H]1C(=O)N2C(C(=O)O)=C(S[C@@H]3CN[C@H](CNS(N)(=O)=O)C3)[C@@H](C)[C@@H]12
inactive: Potency [1] | Potency [2] | Potency [3] | Potency [4] | Potency [5] | Potency [6] | Potency [7] | Potency [8] | Potency [9] | activity (max response) [10] 8.99% | Potency [11]

Clc1cccc(-n2nnnc2NCc2ccccc2Oc2ccccn2)c1Cl
inactive: Potency [1] | Potency [2] | Potency [3] | Potency [4] | Potency [5] | Potency [6] | Potency [7] | Potency [8] | Potency [9] | Potency [11]

CC#CCn1c(N2CCC[C@@H](N)C2)nc2c1c(=O)n(Cc1nc(C)c3ccccc3n1)c(=O)n2C
inactive: Potency [1] | Potency [2] | Potency [3] | Potency [4] | Potency [5] | Potency [6] | Potency [7] | Potency [8] | Potency [9] | activity (max response) [10] 0.332% | Potency [11]

CC(C)(F)C[C@H](N[C@@H](c1ccc(-c2ccc(S(C)(=O)=O)cc2)cc1)C(F)(F)F)C(=O)NC1(C#N)CC1
inactive: Potency [1] | Potency [2] | Potency [3] | Potency [4] | Potency [5] | Potency [6] | Potency [7] | Potency [8] | Potency [9] | activity (max response) [10] -2.64% | Potency [11]
